The source of these data is PubChem BioAssay (EPA / NIEHS).

By AC50 is commonly meant the midpoint of the concentration-response curve, whichever way the signal moves.

Common to all, as to settings: mRNA level, 48 h; actives raise or lower the signal
Read-out in assay [1]: Glutamate-cysteine ligase regulatory (GCLM), GCLM (gene 2730)
The assay can be described thus: LTEA_HepaRG_GCLM: Life Technologies and Expression Analysis (LTEA) Assay for Glutamate-cysteine ligase regulatory (GCLM) using HepaRG (AID 2283500). In a few lines:
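Differentiated HepaRG cells exposed 48 h in serum-free induction medium to eight half-log concentrations up to 100 uM (0.5% DMSO). GCLM mRNA by TaqMan qRT-PCR, normalized to ACTB, GAPDH and POLR2A; bidirectional fit versus DMSO.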

Read-out in assay [2]: Glutathione S-transferase M3 (GSTM3), GSTM3 (gene 2947)
Nature of the assay: LTEA_HepaRG_GSTM3: Life Technologies and Expression Analysis (LTEA) Assay for Glutathione S-transferase M3 (GSTM3) using HepaRG (AID 2283501). In a few lines:
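Expression of GSTM3 is determined by qRT-PCR in human liver HepaRG cells treated 48 h with an 8-point half-log range from 100 uM in 0.5% DMSO.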

Read-out in assay [3]: Heat shock 70 kDa protein 1 (HSPA1A), gene 3303
The assay can be described thus: LTEA_HepaRG_HSPA1A: Life Technologies and Expression Analysis (LTEA) Assay for Heat shock 70 kDa protein 1 (HSPA1A) using HepaRG (AID 2283502). The gist of the method:
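Human HepaRG cells in serum-free induction medium were exposed in duplicate for 48 h to 8 half-log concentrations, highest 100 uM, in 0.5% DMSO. HSPA1A mRNA read by TaqMan qRT-PCR, normalized to ACTB, GAPDH, POLR2A, fitted bidirectionally against DMSO.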

Read-out in assay [4]: Hypoxia-inducible factor 1-alpha (Homo sapiens) (UniProt Q16665)
The assay can be described thus: LTEA_HepaRG_HIF1A: Life Technologies and Expression Analysis (LTEA) Assay for Hypoxia-inducible factor 1 (HIF1A) Trancription factor using HepaRG (AID 2283503). The gist of the method:
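Differentiated HepaRG cells in serum-free induction medium exposed 48 h, in duplicate, to 8-point half-log series from 100 uM in 0.5% DMSO. HIF1A mRNA measured by TaqMan qRT-PCR, normalized to ACTB/GAPDH/POLR2A, fitted bidirectionally versus DMSO.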

Read-out in assay [5]: 3-Hydroxy-3-Methylglutaryl-CoA Synthase 2 (HMGCS2), HMGCS2 (gene 3158)
The assay can be described thus: LTEA_HepaRG_HMGCS2: Life Technologies and Expression Analysis (LTEA) Assay for 3-Hydroxy-3-Methylglutaryl-CoA Synthase 2 (HMGCS2) using HepaRG (AID 2283504). In a few lines: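 This steatosis marker was read as HMGCS2 mRNA change in HepaRG cells treated 48 h with up to 100 uM chemical. Normalisation used housekeeping genes; activity in either direction was fitted relative to 0.5% DMSO vehicle.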

Read-out in the next assay: HGF (gene 3082)
Nature of the assay: LTEA_HepaRG_HGF: Life Technologies and Expression Analysis (LTEA) Assay for Hepatocyte Growth Facto (HGF) using HepaRG (AID 2283505). In a few lines: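 Using HepaRG monolayers kept in 0.5% DMSO, chemicals were tested in duplicate over eight half-log concentrations from 100 uM for 48 h. Endpoint: HGF mRNA change relative to DMSO, normalized to ACTB/GAPDH/POLR2A.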

Read-out in assay [6]: Insulin Like Growth Factor 1 (IGF1), IGF1 (gene 3479)
The assay can be described thus: LTEA_HepaRG_IGF1: Life Technologies and Expression Analysis (LTEA) Assay for Insulin Like Growth Factor 1 (IGF1) using HepaRG (AID 2283506). The gist of the method:
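Differentiated HepaRG cells in serum-free induction medium, exposed 48 h in duplicate to 8 half-log concentrations up to 100 uM in 0.5% DMSO. IGF1 mRNA by Fluidigm qRT-PCR, normalised to ACTB, GAPDH and POLR2A.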

Read-out in assay [7]: Intercellular Adhesion Molecule 1 (ICAM1), ICAM1 (gene 3383)
Nature of the assay: LTEA_HepaRG_ICAM1: Life Technologies and Expression Analysis (LTEA) Assay for Intercellular Adhesion Molecule 1 (ICAM1) using HepaRG (AID 2283507). In a few lines: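 Using the human liver line HepaRG, compounds are tested in duplicate over 48 h at concentrations up to 100 uM. Expression is determined by TaqMan qRT-PCR, normalized to endogenous controls, and analysed relative to 0.5% DMSO vehicle.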

Read-out in assay [8]: Insulin-like growth factor-binding protein 1 (IGFBP1), IGFBP1 (gene 3484)
The assay can be described thus: LTEA_HepaRG_IGFBP1: Life Technologies and Expression Analysis (LTEA) Assay for Insulin-like growth factor-binding protein 1 (IGFBP1) using HepaRG (AID 2283508). The gist of the method:
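HepaRG, 48 h, 8 conc. (max 100 uM, half-log), duplicates, 0.5% DMSO. Readout: TaqMan qRT-PCR, ACTB/GAPDH/POLR2A normalisation. Fit: bidirectional vs DMSO.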

Read-out in assay [9]: Interleukin 6 (IL6), IL6 (gene 3569)
The assay can be described thus: LTEA_HepaRG_IL6: Life Technologies and Expression Analysis (LTEA) Assay for Interleukin 6 (IL6) using HepaRG (AID 2283509). The gist of the method: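 HepaRG, ~100,000 cells/well, 48 h pre-culture; serum-free induction medium; cmpd 8-pt half-log from 100 uM, 0.5% DMSO, duplicate, 48 h. Lysis in RLT, TaqMan qRT-PCR; gain or loss vs DMSO.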

The structures appear in SMILES notation. Activity calls are given as the source filed them. The calls were made as follows: active = hit-call score of the fitted dose curve at least 0.9, where 1 is the maximum; inactive = score below 0.9.

Sequence of Hypoxia-inducible factor 1-alpha (Homo sapiens) (Q16665 whole entry, looked up): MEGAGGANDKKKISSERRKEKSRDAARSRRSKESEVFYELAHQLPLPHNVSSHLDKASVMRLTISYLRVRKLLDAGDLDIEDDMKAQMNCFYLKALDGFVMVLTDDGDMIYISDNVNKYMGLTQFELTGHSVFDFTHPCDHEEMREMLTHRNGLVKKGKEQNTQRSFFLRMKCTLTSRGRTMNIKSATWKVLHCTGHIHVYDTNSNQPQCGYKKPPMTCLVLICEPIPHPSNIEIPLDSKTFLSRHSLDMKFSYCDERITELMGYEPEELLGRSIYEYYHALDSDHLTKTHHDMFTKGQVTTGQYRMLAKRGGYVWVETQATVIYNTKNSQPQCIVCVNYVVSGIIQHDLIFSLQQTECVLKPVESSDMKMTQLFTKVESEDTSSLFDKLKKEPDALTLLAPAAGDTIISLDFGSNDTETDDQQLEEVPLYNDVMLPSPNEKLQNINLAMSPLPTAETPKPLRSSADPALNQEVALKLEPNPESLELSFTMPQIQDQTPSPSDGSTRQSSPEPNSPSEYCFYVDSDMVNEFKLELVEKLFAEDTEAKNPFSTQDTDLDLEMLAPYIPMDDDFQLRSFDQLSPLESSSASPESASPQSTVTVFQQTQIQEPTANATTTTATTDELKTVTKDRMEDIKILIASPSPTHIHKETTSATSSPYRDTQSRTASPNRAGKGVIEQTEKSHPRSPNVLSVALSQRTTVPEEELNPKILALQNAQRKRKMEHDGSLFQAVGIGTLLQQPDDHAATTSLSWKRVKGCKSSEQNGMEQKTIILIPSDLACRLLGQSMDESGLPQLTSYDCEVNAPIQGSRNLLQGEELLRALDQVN

Consider `CCCC(=NOCC)C1=C(O)CC(CC(C)SCC)CC1=O` (stereo not given), for which the compound was classed as inactive (in assay [1]; in [2]; in [3]; in assay [4]; in assay [5]; in the assay with HGF (gene 3082)). In addition, the result in assay [6], in assay [7], in assay [8] and in [9] was inactive.

As to `O=C(O)c1c(Cl)ccc2cc(Cl)cnc12`, the outcome (in assay [1]; in [2]; in assay [3]; in assay [4]; in [5]; in the assay with HGF (gene 3082)) was inactive. Besides, the result in [6], in assay [7], in assay [8] and in assay [9] was inactive.

Take `COC(=O)NC(=S)Nc1ccccc1NC(=S)NC(=O)OC`: the result (in assay [1]; in assay [2]; in assay [3]; in assay [4]; in assay [5]; in the assay with HGF (gene 3082)) was inactive. The result in assay [7], in [8] and in assay [9] was inactive. The AC50 in assay [6] was 29.9 µM (active).

For the compound `CCNC(=O)NC(=O)C(C#N)=NOC`, the call (in assay [1]; in assay [2]; in assay [3]; in assay [4]; with HGF (gene 3082); in assay [6]) was inactive. Moreover, the compound was classed as inactive in assay [7], in [8] and in assay [9]. In assay [5], the AC50 is 50 µM (active).

On to `CCCCOCN(C(=O)CCl)c1c(CC)cccc1CC`, for which the compound was classed as inactive (in assay [1]; in [2]; in assay [3]; in assay [4]; in assay [5]; in the assay with HGF (gene 3082)). In addition, the outcome in [7], in [8] and in [9] was inactive. Further, in assay [6], the half-maximal activity concentration (AC50) was 50 µM (active).

Regarding `Cc1c(COC(=O)[C@@H]2[C@H](/C=C(\Cl)C(F)(F)F)C2(C)C)cccc1-c1ccccc1`, the outcome (in [1]; in assay [2]; in assay [3]; in [4]; in [5]; in the assay with HGF (gene 3082)) was inactive. In addition, the outcome in assay [7], in [8] and in assay [9] was inactive. Moreover, in [6], the AC50 is 34.7 µM (active).

`COP(=S)(OC)Oc1ccc([N+](=O)[O-])c(C)c1`: the outcome (in assay [1]; in assay [2]; in assay [3]; in assay [4]; in assay [5]; in the assay with HGF (gene 3082)) was inactive. Besides, the call in assay [6], in assay [7], in [8] and in assay [9] was inactive.

As to `N#CN=C1SCCN1Cc1ccc(Cl)nc1`, the outcome (in assay [1]; in [2]; in assay [3]; in assay [4]; in [5]; with HGF (gene 3082)) was inactive. Also, the outcome in [6], in [7], in assay [8] and in assay [9] was inactive.

Regarding `CC1(C)C(C=C(Cl)Cl)C1C(=O)OC(C#N)c1cccc(Oc2ccccc2)c1` (stereo not given), the compound was called inactive (in assay [1]; in assay [2]; in assay [3]; in assay [4]; in assay [5]; with HGF (gene 3082)). Moreover, the compound was classed as inactive in assay [7], in assay [8] and in assay [9]. The concentration at half-maximal activity (AC50) in assay [6] is 50 µM (active).

Consider `CC1(C)CON(Cc2ccccc2Cl)C1=O`, for which the outcome (in assay [1]; in assay [2]; in assay [3]; in [4]; in assay [5]; with HGF (gene 3082)) was inactive. In addition, the outcome in assay [7], in [8] and in assay [9] was inactive. For the same compound, the concentration at half-maximal activity (AC50) in assay [6] is 25.6 µM (active).

As for `CNC(=O)Oc1cccc2ccccc12`, the result (in assay [1]; in assay [2]; in assay [3]; in assay [4]; in [5]; in the assay with HGF (gene 3082)) was inactive. Besides, the compound was called inactive in assay [6], in [7], in [8] and in assay [9].

With `CO/N=C(/C1=NOCCO1)c1ccccc1Oc1ncnc(Oc2ccccc2Cl)c1F`, the AC50 is 19.5 µM (active) in assay [1]; 21.9 µM (active) in [5]; 10.6 µM (active) in [6]; 29.4 µM (active) in assay [7]; 20.3 µM (active) in [8]; 28.4 µM (active) in assay [9]. For the same compound, the outcome (in assay [2]; in assay [3]; in assay [4]; with HGF (gene 3082)) was inactive.

On to `N#Cc1c(Cl)cccc1Cl`, for which the outcome (in assay [1]; in assay [2]; in [3]; in [4]; in [5]; in the assay with HGF (gene 3082)) was inactive. Moreover, the compound was called inactive in assay [6], in assay [7], in [8] and in [9].

Take `CS(=O)(=O)c1ccc(C(=O)C2C(=O)CCCC2=O)c([N+](=O)[O-])c1`: the call (in assay [1]; in assay [2]; in assay [3]; in [4]; in assay [5]; with HGF (gene 3082)) was inactive. Further, the compound was called inactive in [6], in assay [7], in assay [8] and in assay [9].

For the compound `CC(C)C1(C)N=C(c2ncccc2C(=O)O)NC1=O` (stereo not given), the call (in [1]; in assay [2]; in assay [3]; in [4]; in assay [5]; with HGF (gene 3082)) was inactive. For the same compound, the compound was called inactive in assay [6], in assay [7], in assay [8] and in assay [9].

On to `CC(C)N1C(=O)N(c2ccccc2)CSC1=NC(C)(C)C`, for which the AC50 in [1] was 74.7 µM (active); in [5], 75.5 µM (active); in [6], 59.9 µM (active); in assay [7], 74.6 µM (active); in assay [8], 89.1 µM (active); in [9], 77.1 µM (active). The compound was called inactive (in assay [2]; in assay [3]; in assay [4]; with HGF (gene 3082)).

Turning to `CCC(C)n1c(=O)[nH]c(C)c(Br)c1=O` (stereo not given), the outcome (in assay [1]; in assay [2]; in [3]; in assay [4]; with HGF (gene 3082); in assay [7]) was inactive. Besides, the outcome in assay [9] was inactive. Moreover, the AC50 in assay [5] is 29.2 µM (active); in assay [6], 8.53 µM (active); in [8] it was 18.1 µM (active).

Take `CSC(=O)c1c(C(F)F)nc(C(F)(F)F)c(C(=O)SC)c1CC(C)C`: the compound was called inactive (in assay [1]; in [2]; in assay [3]; in assay [4]; in the assay with HGF (gene 3082); in assay [7]). Besides, the call in [9] was inactive. Also, the figures for the AC50 in assay [5], in assay [6] and in assay [8] were 85.8 µM (active), 66 µM (active) and 49.8 µM (active), respectively.
